The values below come from PubChem BioAssay (NCI).

The structures appear in SMILES notation. Compounds without any hit were thinned out: in the full panel of roughly 83,000, 20% have a hit.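 Cells were grown in 96-well plates and exposed to the test compound at a single concentration for 48 hours; results are reported as percent growth, with values below 10 considered active.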 A number with no mark means an inactive call. The source made the active and inactive calls.

Some test systems named below: T-47D breast; BT-549 breast; MDA-MB-435 melanoma; SW-620 colon; MCF7 breast; HCT-116 colon; HCC-2998 colon; KM12 colon.
What all share (assay): NCI-60 one-dose screen, 48 h (100 = growth as untreated, 0 = no growth, -100 = all killed)
What all share (details): 10 µM unless noted

As to `N#C/C(=C\c1ccc(Br)cc1)n1nnc2ccc(F)cc21`, the growth is 8.46% (active) in the assay on T-47D breast; 1.54% (active) in the assay on BT-549 breast; -34.1% (active) with MDA-MB-435 melanoma; -48.4% (active) in the assay with SW-620 colon; 5.23% (active) in the assay on MCF7 breast; -75.3% (active) in the assay on HCT-116 colon. The growth was -63.6% (active) in the assay on HCC-2998 colon and -24.7% (active) in the assay with KM12 colon.
As for `C=C1CC[C@@H]2[C@](C)(COC(C)=O)[C@H](OC(C)=O)CC[C@@]2(C)[C@@H]1CC(Sc1ccccc1)C1=CCOC1=O` (stereo not given in full), the growth is 7.94% (active) with T-47D breast; -22.6% (active) in the assay with BT-549 breast; 101% in the assay with MDA-MB-435 melanoma; 0.833% (active) in the assay on SW-620 colon; 2.14% (active) in the assay on MCF7 breast; -34.6% (active) with HCT-116 colon. Besides, the results for the growth with HCC-2998 colon and in the assay on KM12 colon were 44.7% and 18.6%, respectively.
In the case of `COc1ccc2c(O)c(/C=C3\N=Nc4ncccc43)oc2c1C[C@H]1CCNC[C@H]1F`, the growth in the assay on T-47D breast is 41.5%; with BT-549 breast, -54.6% (active); in the assay on MDA-MB-435 melanoma, 7.14% (active); in the assay on SW-620 colon, -15.5% (active); in the assay on MCF7 breast, 2.59% (active); in the assay with HCT-116 colon, -6.67% (active). The growth in the assay with HCC-2998 colon was 0.205% (active); in the assay with KM12 colon, -17.4% (active).
On to `N#Cc1c(N)nnn1Cc1cc(=O)oc2c1ccc1ccccc12`, for which the growth with T-47D breast is 92.3%; in the assay on BT-549 breast, 99.9%; with MDA-MB-435 melanoma it was 105%; with SW-620 colon, 97.7%; with MCF7 breast, 92.6%; in the assay on HCT-116 colon it was 106%. Further, the growth in the assay with HCC-2998 colon is 105%; with KM12 colon, 103%.
Consider `Cc1ccc(C(C(N)=O)C(C(N)=O)c2ccccc2)cc1` (stereo not given), for which the growth in the assay on T-47D breast was 112%; in the assay with BT-549 breast, 113%; with MDA-MB-435 melanoma, 109%; in the assay with SW-620 colon, 105%; with MCF7 breast, 112%; in the assay with HCT-116 colon, 101%. In addition, the growth in the assay with HCC-2998 colon is 112%; in the assay with KM12 colon, 105%.
Turning to `CC(C)CCNC(=O)Cn1cccc(NC(=O)OCc2ccccc2)c1=O`, the growth in the assay with T-47D breast is 104%; in the assay with BT-549 breast, 110%; in the assay with MDA-MB-435 melanoma, 115%; in the assay with SW-620 colon, 108%; in the assay on MCF7 breast, 95.1%; in the assay on HCT-116 colon it was 110%. For the same molecule, the growth is 103% in the assay on HCC-2998 colon and 107% in the assay with KM12 colon.
`Nc1c(C(=O)Nc2ccncc2)sc2nc3c(cc12)CCCCCC3`: the growth was 49.9% in the assay with T-47D breast; 69.4% in the assay on BT-549 breast; 96% with MDA-MB-435 melanoma; 103% in the assay on SW-620 colon; 78.5% in the assay on MCF7 breast; 65.5% in the assay with HCT-116 colon. For the same molecule, the figures for the growth with HCC-2998 colon and with KM12 colon were 94.1% and 80.7%, respectively.
For the molecule `COc1ccc(Cc2cc(-c3ccccc3)nn(Cc3ccccc3)c2=O)cc1OC`, the growth in the assay with T-47D breast is 7.51% (active); in the assay with BT-549 breast, 14.7%; in the assay with MDA-MB-435 melanoma, 43.9%; in the assay on SW-620 colon, 41%; with MCF7 breast, 19.9%; in the assay on HCT-116 colon, 15%. Also, the results for the growth in the assay with HCC-2998 colon and with KM12 colon were 60.5% and 35.2%, respectively.
Regarding `C=CCn1cc(-c2nc3ccccc3s2)c2cc(-c3ccc4c5c(cccc35)C(=O)N(N)C4=O)ccc21`, the growth with T-47D breast was 78.2%; in the assay with BT-549 breast it was 94.4%; in the assay on MDA-MB-435 melanoma it was 103%; in the assay on SW-620 colon, 98.5%; with MCF7 breast it was 75.2%; in the assay with HCT-116 colon, 96.6%. For the same molecule, the growth in the assay on HCC-2998 colon is 102%; in the assay with KM12 colon, 100%.
As for `CN1CCN(Cc2ccc(NC(=O)c3cncc(C#Cc4cnc(N)c5ccccc45)c3)cc2C(F)(F)F)CC1`, the growth is -60.6% (active) in the assay with T-47D breast; 25.9% in the assay with BT-549 breast; -88.7% (active) in the assay on MDA-MB-435 melanoma; -73.4% (active) with SW-620 colon; -76.8% (active) in the assay on MCF7 breast; -60.9% (active) with HCT-116 colon. Further, the figures for the growth in the assay with HCC-2998 colon and in the assay with KM12 colon were -92.3% (active) and -86.6% (active), respectively.
On to `COCCn1cc(-c2nc(-c3cc4cccnc4n3CCOC)cs2)c2cc(OC)ccc21`, for which the growth in the assay on T-47D breast is -10.5% (active); in the assay on BT-549 breast, 57%; with MDA-MB-435 melanoma it was 91.4%; in the assay on SW-620 colon it was 49%; with MCF7 breast, 5.4% (active); in the assay with HCT-116 colon, 43%. Also, the growth in the assay on HCC-2998 colon was 28%; in the assay with KM12 colon, 11.8%.
As to `Fc1ccc(Nc2nc3nonc3nc2Nc2ccc(I)cc2)cc1`, the growth is -26.7% (active) in the assay on T-47D breast; -6.04% (active) in the assay on BT-549 breast; 4.78% (active) in the assay on MDA-MB-435 melanoma; 11.2% in the assay with SW-620 colon; 1.98% (active) with MCF7 breast; 3.42% (active) in the assay with HCT-116 colon. In addition, the growth in the assay on HCC-2998 colon is 9.77% (active); with KM12 colon, 2.12% (active).
Turning to `COc1ccc(OC)c(-c2c(C#N)c(-c3cccs3)nc3c2c(-c2ccccc2)nn3-c2ccccc2)c1`, the growth in the assay with T-47D breast was 94.3%; with BT-549 breast it was 121%; in the assay on MDA-MB-435 melanoma, 104%; in the assay with SW-620 colon it was 93.9%; in the assay on MCF7 breast, 98.6%; in the assay on HCT-116 colon it was 91.7%. In addition, the figures for the growth in the assay on HCC-2998 colon and in the assay on KM12 colon were 110% and 105%, respectively.
Consider `COc1ccc2nc3ccc(OC)cc3c(SCCCN)c2c1`, for which the growth is 76.5% with T-47D breast; 95.5% with BT-549 breast; 87.3% with MDA-MB-435 melanoma; 18.3% in the assay on SW-620 colon; 28.7% in the assay on MCF7 breast; -49.8% (active) in the assay on HCT-116 colon. Moreover, the growth is 105% in the assay on HCC-2998 colon and 83.2% in the assay on KM12 colon.
Turning to `Cn1cc(-c2csc(-c3c[nH]c4ccc(Br)cc34)n2)c2cnccc21`, the growth is -51.5% (active) in the assay on T-47D breast; 7.16% (active) in the assay with BT-549 breast; -92% (active) in the assay on MDA-MB-435 melanoma; -82.6% (active) in the assay on SW-620 colon; -68.6% (active) in the assay on MCF7 breast; -90.9% (active) in the assay on HCT-116 colon. The results for the growth in the assay on HCC-2998 colon and in the assay on KM12 colon were -76.5% (active) and -79.9% (active), respectively.
